Compound activity: PubChem, National Center for Advancing Translational Sciences (NCATS)
TDP1 cell CPT = DT40-hTDP1 cell growth loss with CPT; chicken DT40 Tdp1-/-;hTDP1 cells + 20 nM CPT, ATP luminescence, 48 h; Potency, µM (series often up to 46.2 µM), inactives show top-dose activity change, negative = growth inhibition, hits mostly inhibitors; 420,000 compounds, 12% hits; AID 686979; further: potency means the concentration at half of the fitted maximal effect; nearly all actives have a fitted effect of over 55% in size
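Chicken DT40 Tdp1-/- cells complemented with human TDP1, 400 cells/well, exposed to compounds plus 20 nM camptothecin for at least 48 h at 37 C; viability read as ATP content by CellTiter-Glo luminescence.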
HT1080 IDH1KD tx = HT-1080 IDH1 knockdown cell toxicity (counter line). AID 686971. Potency, µM (top dose mostly 46.1 µM), for inactives: at the highest dose activity, negative = toxicity, actives largely listed as cytotoxic. 360,000 compounds, 2% hits. HT-1080 IDH1 knockdown viability, ATP luminescence, 48 h;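 further: potency means the concentration at half of the fitted maximal effect; 0% = DMSO wells and -100% = cell-free medium wells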
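Cytotoxicity counter-line: IDH1KD HT-1080, 48 h, CellTiter-Glo. Curves classed by r2, magnitude and activity.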
HT1080-NT tox = kills 2HG-producing HT-1080-NT fibrosarcoma cells | HT-1080-NT fibrosarcoma viability, CellTiter-Glo ATP luminescence, 48 h | Potency, µM (series often up to 46.1 µM), without a hit: top-dose activity, negative = less viability, actives largely listed as cytotoxic | 360,000 compounds, 1.6% hits | AID 686970;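 further: NT is the 2HG producing partner of a matched IDH1 knockdown line; potency means the concentration at half of the fitted maximal effect; 0% = DMSO-treated cells and -100% = media-only wells without cells; nearly all actives have a fitted effect of over 55% in size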
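750 cells/well, RPMI + 5% FBS; 2 h settle, compound pin-transfer, 48 h at 37 degrees C. CellTiter-Glo 10 min RT, luminescence. Normalized to DMSO and media-only wells.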
DT40 TDP1 no CPT = qHTS for Inhibitors of human tyrosyl-DNA phosphodiesterase 1 (TDP1): qHTS in cells in absence of CPT; 420,000 compounds, 15% hits; DT40 Tdp1-/- hTDP1 cells, no CPT, ATP luminescence, 48 h; Potency, µM (titrated, usually from 46.2 µM), for inactives: at the highest dose activity change, negative = growth inhibition, usual class: inhibitors; AID 686978, 2013; further: potency means the concentration at half of the fitted maximal effect; nearly all actives have a fitted effect of over 55% in size
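Compound effects on proliferation are scored in DT40 Tdp1-/-;hTDP1 cells in the absence of CPT. ATP levels (CellTiter-Glo luminescence) are recorded after a ≥48 hr, 37 °C incubation.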
IL1B secr inh = inflammasome signaling inhibition, IL-1 beta readout. activity change, % at 57.5 µM. AID 743279. THP-1 LPS/ATP IL-1B secretion, AlphaLISA, 16 h; active compounds read low. 360,000 compounds, 4.7% hits; in the data active means activity change below about -50%; inconclusive means mostly about -30% to -49%
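THP-1 cells pretreated 1 hr with compounds (up to 57.5 uM final), then stimulated with LPS (250 ng/mL final) plus ATP (1.25 mM final); secreted IL-1B measured by AlphaLISA after 16 hr, decreased signal indicating inhibition.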
* hit, by the source's call. A selection: hits, their analogues and other compounds. The true share with any hit is near 19%. Unless noted, the call rests on the fitted dose curve; in most records, active means well fitted curve in the direction sought with a large enough effect; inconclusive means small, poorly fitted or top-dose-only effect, or another doubt; inactive means no such curve, though single readings can be large; an effect the other way counts as inactive or inconclusive. Unless noted, on the % scale 0 is the no-effect control and ±100 the full control effect.

O=C(Nc1ccccc1Cc1ccccc1)c1ccccc1NS(=O)(=O)c1ccc(Cl)s1 was read as TDP1 cell CPT 4.61µM*, HT1080 IDH1KD tx inconclusive, HT1080-NT tox 16.4µM*, DT40 TDP1 no CPT 3.66µM* and IL1B secr inh -25.6.
CCOc1ccc(OCC)c(Nc2cc(C)nc3nc(C)nn23)c1 was read as TDP1 cell CPT 18.4µM*, HT1080 IDH1KD tx -25.2%, HT1080-NT tox -9.9%, DT40 TDP1 no CPT inconclusive and IL1B secr inh -13.1.
`CS(=O)(=O)N1CCC(C(=O)Nc2ccccc2Br)CC1` gave TDP1 cell CPT 15.2%, HT1080 IDH1KD tx 14.9%, HT1080-NT tox 1.1%, DT40 TDP1 no CPT 5.2% and IL1B secr inh -1.8.
`O=C(Cc1csc2ccccc12)NCc1ccc(F)cc1` gave TDP1 cell CPT 10.2% and DT40 TDP1 no CPT -18.4%.
For COc1ccc(COc2cc(-c3cccc(OC)c3)nc3ccc(NC(C)=O)cc23)cc1 the results were TDP1 cell CPT -18.5%, HT1080 IDH1KD tx -5.7%, HT1080-NT tox -19.6%, DT40 TDP1 no CPT -18.7% and IL1B secr inh 0.5.
O=[N+]([O-])c1cc(S(=O)(=O)N2CCCCCC2)ccc1F was read as TDP1 cell CPT 7.31µM*, HT1080 IDH1KD tx inconclusive, HT1080-NT tox inconclusive, DT40 TDP1 no CPT 10.3µM* and IL1B secr inh inconclusive.
Screening COc1ccc(/C=C/c2nc(C#N)c(N3CCC(C)CC3)o2)cc1OC returned TDP1 cell CPT 16.4µM* and DT40 TDP1 no CPT 23.1µM*.
For Cc1ccc(NC(=O)CN(C)C(=O)COc2ccccc2-c2ccccc2)cc1 the results were TDP1 cell CPT -29.0%, HT1080 IDH1KD tx inconclusive, HT1080-NT tox inconclusive, DT40 TDP1 no CPT 14.6µM* and IL1B secr inh -65.2*.
CC(=O)Nc1ccccc1-c1nc(CNC(=O)c2cccc(F)c2)c(C)o1 was read as TDP1 cell CPT 8.1% and DT40 TDP1 no CPT -1.8%.
For O=C1/C(=C\c2cccnc2)CCc2ccccc21 the results were TDP1 cell CPT 13µM*, HT1080 IDH1KD tx inconclusive, HT1080-NT tox inconclusive, DT40 TDP1 no CPT 18.4µM* and IL1B secr inh -110.6*.
O=C(CCCn1c(=S)[nH]c2ccccc2c1=O)NCCSCc1ccccc1 was read as TDP1 cell CPT 23.1µM*, HT1080 IDH1KD tx -3.0%, HT1080-NT tox -0.8%, DT40 TDP1 no CPT inconclusive and IL1B secr inh -17.1.
`C#CCN(C[C@H]1[C@H](OC(=O)NC2CC2)[C@H](OC(=O)NC2CC2)C[C@@H](C(=O)OC)[C@H]1C(=O)OC)S(=O)(=O)c1ccc(C)cc1` gave TDP1 cell CPT -28.0%, HT1080 IDH1KD tx 4.3%, HT1080-NT tox 13.1%, DT40 TDP1 no CPT inconclusive and IL1B secr inh -25.3.
`CCN(C[C@H]1N[C@@](C)(C(=O)OC)[C@H]2C(=O)N(C)C(=O)[C@@H]12)C(=O)Nc1ccc(C(F)(F)F)cc1` gave TDP1 cell CPT -1.5%, HT1080 IDH1KD tx -2.0%, HT1080-NT tox 7.0%, DT40 TDP1 no CPT -4.9% and IL1B secr inh 0.4.
Screening COc1ccc(CCNC(=O)CNS(=O)(=O)c2ccc(Br)cc2)cc1 returned TDP1 cell CPT -3.6%, HT1080 IDH1KD tx 16.7%, HT1080-NT tox -1.8%, DT40 TDP1 no CPT inconclusive and IL1B secr inh 4.5.
`COc1cccc(-n2c(=O)c3sccc3n(CC(=O)NCC3CCCO3)c2=O)c1` (stereo not given) gave TDP1 cell CPT 0.4%, HT1080 IDH1KD tx 2.9%, HT1080-NT tox -2.8%, DT40 TDP1 no CPT 8.9% and IL1B secr inh -17.9.
Screening Cc1cccc(Cn2c(=O)n3nc(-c4ccccc4)nc3c3ccccc32)c1 returned TDP1 cell CPT 18.4µM* and DT40 TDP1 no CPT 18.4µM*.
For O=C(Nc1ccncc1)c1cc(S(=O)(=O)N2CCN(c3ccccc3)CC2)ccc1Cl the results were TDP1 cell CPT inconclusive, HT1080 IDH1KD tx -13.4%, HT1080-NT tox -1.7%, DT40 TDP1 no CPT inconclusive and IL1B secr inh -9.2.
`COc1ccc(Cl)cc1NC(=O)CN(C)CC(=O)NCc1cccs1` gave TDP1 cell CPT inconclusive, HT1080 IDH1KD tx -2.1%, HT1080-NT tox 0.5%, DT40 TDP1 no CPT inconclusive and IL1B secr inh -11.8.
CCOC(=O)c1cnc(N2CCN(c3ccccc3)CC2)[nH]c1=O was read as TDP1 cell CPT 7.3%, HT1080 IDH1KD tx 14.8%, HT1080-NT tox 3.0%, DT40 TDP1 no CPT -11.1% and IL1B secr inh 8.3.
COc1ccc(/C=C/CN2CCC(CO)(Cc3ccccc3Cl)CC2)cc1 was read as TDP1 cell CPT inconclusive, HT1080 IDH1KD tx 23.1µM*, HT1080-NT tox 23.1µM*, DT40 TDP1 no CPT 14.6µM* and IL1B secr inh -79.2*.
CCOC(=O)c1ccc(NC(=O)CC2C(=O)N(c3ccc(C)cc3)C(=O)N2C2CCCC2)cc1 (stereo not given) was read as TDP1 cell CPT inconclusive and DT40 TDP1 no CPT 20.6µM*.
Screening CCn1c(=O)n(CC)c2cc(N3CCCC3)c(NC(=O)c3cc(Br)ccc3OC)cc21 returned TDP1 cell CPT inconclusive, HT1080 IDH1KD tx 5.8%, HT1080-NT tox -2.8%, DT40 TDP1 no CPT inconclusive and IL1B secr inh -13.9.
COc1cc(/C=C/C(=O)Nc2cc(C(F)(F)F)ccc2Cl)cc(OC)c1OC was read as TDP1 cell CPT inconclusive, HT1080 IDH1KD tx inconclusive, HT1080-NT tox -28.5%, DT40 TDP1 no CPT 25.9µM* and IL1B secr inh -56.7*.
For O=c1oc(Nc2cccc(Cl)c2)nc2ccccc12 the results were TDP1 cell CPT -26.7%, HT1080 IDH1KD tx -23.5%, HT1080-NT tox -8.4%, DT40 TDP1 no CPT -24.2% and IL1B secr inh -2.6.
For CCCCn1c2c(c(=N)c3c1CCC3)CCC2 the results were TDP1 cell CPT 6.51µM*, HT1080 IDH1KD tx -18.3%, HT1080-NT tox -17.4%, DT40 TDP1 no CPT 4.61µM* and IL1B secr inh -2.5.
For CN(CC(=O)Nc1cccc(F)c1)C(=O)c1sccc1-c1ccccc1 the results were TDP1 cell CPT -9.3%, HT1080 IDH1KD tx -8.0%, HT1080-NT tox -17.2%, DT40 TDP1 no CPT -20.7% and IL1B secr inh -1.9.
For Cc1ccc(CN2CCC[C@]3(N[C@H](c4ccc(C(F)(F)F)cc4)[C@@H]4C(=O)N(C)C(=O)[C@@H]43)C2=O)cc1 the results were TDP1 cell CPT inconclusive, HT1080 IDH1KD tx -2.8%, HT1080-NT tox -1.1%, DT40 TDP1 no CPT inconclusive and IL1B secr inh 4.9.
Cc1cc(F)ccc1-c1cc(C(=O)NC(C)C)[nH]n1 was read as TDP1 cell CPT -23.0%, HT1080 IDH1KD tx 15.7%, HT1080-NT tox inconclusive, DT40 TDP1 no CPT -20.2% and IL1B secr inh -16.3.
`COc1ccc(C2C=C(c3ccc(Cl)cc3)Nc3nc(-c4ccc(Cl)cc4)nn32)cc1` (stereo not given) gave TDP1 cell CPT 8.2µM* and DT40 TDP1 no CPT 4.61µM*.
Screening CC(C)Oc1ccc(C2CC(=O)N(c3cccc(/C=C/C(=O)O)c3)C2=O)cc1 (stereo not given) returned TDP1 cell CPT -1.5%, HT1080 IDH1KD tx 6.8%, HT1080-NT tox 6.7%, DT40 TDP1 no CPT 4.7% and IL1B secr inh 18.8.
